This is an account of results in PubChem BioAssay (Tox21).

Assay [1] in a line: Nuclear factor erythroid 2-related factor 2/antioxidant responsive element (Nrf2/ARE) small molecule agonists: qHTS cell viability counter screen in human keratinocytes (AID 1919968; active = well fitted curve in the direction sought with a large enough effect in the repeat runs; an effect the other way counts as inactive or inconclusive; note: nearly all actives have a fitted effect of over 55% in size). In short, it runs like this:
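HaCaT ARE reporter line, 1,500 cells/well; 5 h settle, 37 C/5% CO2; cpd in DMSO pinned; 23 h exposure; CellTiter-Fluor, 1 h; fluorescence.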
On the technique in general: qHTS replaces the single test concentration by a dilution series.

Assay [2] in a line: Nuclear factor erythroid 2-related factor 2/antioxidant responsive element (Nrf2/ARE) small molecule agonists: luciferase reporter gene qHTS assay in human keratinocytes (AID 1919969; note: nearly all actives have a fitted effect of over 35% in size). (A reporter such as luciferase makes a cellular process visible.)
The target of assay [3] is KiSS-1 receptor (Homo sapiens) (UniProt Q969F8). As to the kind of experiment: Human kisspeptin (KISS1R) small molecule agonists, calcium flux assay in KISS1R-HEK293 cells (AID 1920064; active = well fitted curve in the direction sought with a large enough effect in the repeat runs; an effect the other way counts as inactive or inconclusive). The procedure, abridged: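 Stable human KISS1R HEK293 line; 18 h plating, 37 C/5% CO2; calcium dye 1 h 37 C; compound pin transfer; kinetic fluorescence Ex/Em 480/540, 3 min.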
KiSS-1 receptor (Homo sapiens), sequence (Q969F8 whole entry, looked up): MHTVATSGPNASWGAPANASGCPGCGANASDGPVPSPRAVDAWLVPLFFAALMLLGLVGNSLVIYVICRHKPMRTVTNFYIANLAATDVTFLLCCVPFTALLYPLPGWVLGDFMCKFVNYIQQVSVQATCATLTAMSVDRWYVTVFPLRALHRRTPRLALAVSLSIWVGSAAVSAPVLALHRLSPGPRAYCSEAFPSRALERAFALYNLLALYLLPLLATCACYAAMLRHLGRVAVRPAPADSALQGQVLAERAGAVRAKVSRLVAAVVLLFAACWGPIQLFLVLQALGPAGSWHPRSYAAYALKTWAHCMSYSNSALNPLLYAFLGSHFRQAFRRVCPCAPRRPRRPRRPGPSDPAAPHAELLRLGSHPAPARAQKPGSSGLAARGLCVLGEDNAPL
A general note: Calcium assays in cells follow changes in intracellular calcium, usually with a dye or a luminescent sensor.

Assay [4] can be described thus: p53 small molecule agonists, cell-based qHTS assay with human liver microsomes: qHTS cell viability counter screen (AID 1963579). Note: nearly all actives have a fitted effect of over 45% in size. In short, it runs like this:
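Metabolically activated exposure: compounds, human liver microsomes and NADPH (0.5 mg/mL final apiece) were added to p53RE-bla cells seeded 5 h earlier, left 16 h at 37 C, and then assessed for viability by CellTiter-Glo luminescence.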

Assay [5] is described as follows: p53 small molecule agonists, cell-based qHTS assay with rat liver microsomes: qHTS cell viability counter screen (AID 1963580). Note: nearly all actives have a fitted effect of over 45% in size. In short, it runs like this:
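Viability is assessed in parallel with the p53 reporter read: HCT-116 p53RE-bla cells receive compounds plus rat microsomes and NADPH (0.5 mg/mL final apiece), incubate 16 h at 37 C, and then CellTiter-Glo luminescence is recorded.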

A short description of assay [6]: p53 small molecule agonists, cell-based qHTS assay: qHTS cell viability counter screen (AID 1963581). Note: nearly all actives have a fitted effect of over 45% in size. In short, it runs like this: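 HCT-116 p53RE-bla cells, 4,000/well, plated 5 h before compound pin transfer; 16 h at 37 C; bla substrate 2 h RT; then CellTiter-Glo, 30 min RT, luminescence.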
Assay [7] deals with 5-hydroxytryptamine receptor 2A (Homo sapiens) (UniProt P28223). Briefly: 5-hydroxytryptamine receptor 2A (HTR2A) small molecule antagonists, cell-based qHTS assay (AID 1963586). Note: nearly all actives have a fitted effect of over 45% in size. Note: potency is the fitted concentration of half-maximal effect. In short, it runs like this:
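Antagonist-mode intracellular calcium assay: DOI (4 nM) added after 5 min compound pre-incubation at room temperature to dye-loaded HTR2A-CHO cells. Fluorescence followed for 3 min, sampled every second.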

Assay [8] shares this target. Briefly: 5-hydroxytryptamine receptor 2A (HTR2A) small molecule agonists, cell-based qHTS assay (AID 1963587). Note: nearly all actives have a fitted effect of over 30% in size. Note: potency is the fitted concentration of half-maximal effect. The procedure, abridged: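 CHO cells stably expressing human HTR2A, plated 18 h, loaded with calcium dye 1 h at 37 C. Agonist mode: compounds added and intracellular calcium fluorescence recorded kinetically for 2 min at 1 sec intervals.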
Assay [9] has as its target Muscarinic acetylcholine receptor M1 (Homo sapiens) (UniProt P11229). As to the kind of experiment: Cholinergic receptor muscarinic 1 (CHRM1) small molecule antagonists, cell-based qHTS assay (AID 1963588). Note: nearly all actives have a fitted effect of over 40% in size. Note: potency is the fitted concentration of half-maximal effect. In short, it runs like this:
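CHRM1-CHO calcium-flux assay, antagonist mode. Cells were seeded 18 h, dye-loaded 1 h at 37 C and given compound for 5 min at RT, then acetylcholine was added at 50nM. FDSS fluorescence was read 3 min; 15 concentrations, three runs.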

The target is the same in assay [10]. As to the kind of experiment: Cholinergic receptor muscarinic 1 (CHRM1) small molecule agonists, cell-based qHTS assay (AID 1963589). Note: nearly all actives have a fitted effect of over 35% in size. The procedure, abridged: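 Human M1 in stable CHO line; 18 h plating, 1 h dye load 37 C; cpd added (agonist mode); Ca2+ fluorescence kinetic read, 1 s intervals; 15 conc, 3 runs.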
The nature of assay [11]: cAMP Responsive Elements (CRE) small molecule agonists, cell-based qHTS assay (AID 1963590). The procedure, abridged: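 HEK 293T CRE-bla, 2,000 cells/well, 18 h preincubation 37 C/5% CO2; cpds (DMSO) pinned, 3 h; LiveBLAzer B/G FRET substrate, 2 h RT.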
Assay [12] is described as follows: cAMP Responsive Elements (CRE) small molecule antagonists, cell-based qHTS assay (AID 1963591; active = well fitted inhibition curve with a large enough effect in the signal ratio in the repeat runs, not every such curve was filed as active; the % refers to the signal ratio). The procedure, abridged:
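Beta-lactamase reporter read by FRET substrate (LiveBLAzer B/G) after 2 h at room temperature. CRE-bla HEK293T cells had received compound plus 0.25 uM (final) NKH477 for 3 h at 37 °C.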

Assay [13] concerns the target Beta-2 adrenergic receptor (Homo sapiens) (UniProt P07550). Briefly: Adrenergic beta2 receptor (ADRB2) small molecule antagonists, cell-based qHTS assay (AID 1963592). Note: nearly all actives have a fitted effect of over 50% in size. Note: potency is the fitted concentration of half-maximal effect. The procedure, abridged:
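Cells (CHO, stable ADRB2 overexpression) incubated 18-20hr at 37C; compounds added from DMSO; agonist mix (1nM isoproterenol, 100uM IBMX, 25uM Ro-20-1724) added; 0.5hr RT; d2-cAMP and anti-cAMP-cryptate added; 1hr RT; 665/615 nm read.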

Assay [14] concerns the target D(2) dopamine receptor (Homo sapiens) (UniProt P14416). Briefly: Dopamine D2 receptor (DRD2) small molecule agonists, cell-based qHTS assay (AID 1963594). Note: nearly all actives have a fitted effect of over 35% in size. The procedure, abridged:
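HEK293 cells stably expressing human DRD2, pre-treated with PDE inhibitor Ro20-1724 (0.1 mM final) and compound 10 min at room temperature, then stimulated with NKH477 (200nM […]) for 30 min. cAMP read by HTRF (665/620 nm).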

The target is the same in assay [15]. As to the kind of experiment: Dopamine D2 receptor (DRD2) small molecule antagonists, cell-based qHTS assay (AID 1963595; active = well fitted inhibition curve with a large enough effect in the signal ratio in the repeat runs, with a control signal flat; the % refers to the signal ratio; note: potency is the fitted concentration of half-maximal effect). In short, it runs like this:
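HEK293 cells stably expressing DRD2, preincubated with 0.1 mM Ro20-1724 and compounds 10 min, were stimulated with 200 nM NKH477 plus 12 nM quinpirole for 30 min at room temperature; cAMP measured by HTRF (665/620 nm).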

Assay [16] can be described thus: p53 small molecule agonists, cell-based qHTS assay with human liver microsomes (AID 1963577).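 Note: p53 response element beta-lactamase reporter cells with liver microsomes plus NADPH.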 In short, it runs like this:
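In this qHTS, p53 response-element beta-lactamase cells receive test compound together with a microsome/NADPH activating system (0.5 mg/mL final each) and are incubated 16 h at 37 C before LiveBLAzer fluorescence detection.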

A short description of assay [17]: p53 small molecule agonists, cell-based qHTS assay (AID 1963582; active = well fitted activation curve with a large enough effect in the signal ratio in the repeat runs, not every such curve was filed as active; the % refers to the signal ratio). The procedure, abridged: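 Reporter line: p53RE-bla. Pre-incubation 5 h, 37 C, 5% CO2; compound (DMSO, pin tool) 16 h, 37 C; B/G FRET substrate 2 h RT; fluorescence intensity read.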
Assay [18] can be described thus: p53 small molecule agonists, cell-based qHTS assay with rat liver microsomes (AID 1963578). The procedure, abridged:
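Agonist mode in p53RE-bla reporter cells, with compounds co-incubated 16 h at 37 C alongside 0.5 mg/mL rat liver microsomes and 0.5 mg/mL NADPH (final), followed by a 2 h LiveBLAzer detection step.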

For assay [19], the target named is Beta-2 adrenergic receptor (Homo sapiens) (UniProt P07550). As to the kind of experiment: Adrenergic beta2 receptor (ADRB2) small molecule agonists, cell-based qHTS assay (AID 1963593).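 Note: CHO cells stably overexpressing human ADRB2.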 The procedure, abridged:
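CHO cells stably over-expressing ADRB2 were plated overnight at 37C, then dosed with compounds plus a stimulation mix containing 100uM IBMX and 25uM Ro-20-1724 for 0.5hr at room temperature. cAMP was measured by HTRF competition, 1hr.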

The nature of assay [20]: G protein-coupled receptor (GPCR) small molecule agonists, calcium flux assay: HEK293 wild type cell line counter screen (AID 1920065). In short, it runs like this: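 Kinetic fluorescence at Ex/Em 480/540, recorded every second over 3 min, served as the read-out after compound addition. Each compound was tested at 15 concentrations in triplicate on cells pre-loaded with calcium dye for 1 h.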

A number with no mark means an inactive call. Records with an inconclusive call do not appear. Calls of active or inactive are those of the source. Unless noted, calls come from the whole dose curve.

D(2) dopamine receptor (Homo sapiens), sequence (P14416 whole entry, looked up): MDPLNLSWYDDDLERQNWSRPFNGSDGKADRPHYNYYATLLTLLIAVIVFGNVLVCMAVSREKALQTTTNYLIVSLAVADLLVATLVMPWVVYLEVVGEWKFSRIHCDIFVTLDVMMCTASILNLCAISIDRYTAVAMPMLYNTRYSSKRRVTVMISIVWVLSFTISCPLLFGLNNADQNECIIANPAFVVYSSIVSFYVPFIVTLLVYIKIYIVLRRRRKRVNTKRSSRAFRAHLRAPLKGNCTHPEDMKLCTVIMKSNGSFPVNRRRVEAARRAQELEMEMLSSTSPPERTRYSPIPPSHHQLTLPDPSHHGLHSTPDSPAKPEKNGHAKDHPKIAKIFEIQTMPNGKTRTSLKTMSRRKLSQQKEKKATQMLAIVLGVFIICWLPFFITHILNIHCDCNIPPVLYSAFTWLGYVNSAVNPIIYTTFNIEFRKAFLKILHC
Beta-2 adrenergic receptor (Homo sapiens), sequence (P07550 whole entry, looked up): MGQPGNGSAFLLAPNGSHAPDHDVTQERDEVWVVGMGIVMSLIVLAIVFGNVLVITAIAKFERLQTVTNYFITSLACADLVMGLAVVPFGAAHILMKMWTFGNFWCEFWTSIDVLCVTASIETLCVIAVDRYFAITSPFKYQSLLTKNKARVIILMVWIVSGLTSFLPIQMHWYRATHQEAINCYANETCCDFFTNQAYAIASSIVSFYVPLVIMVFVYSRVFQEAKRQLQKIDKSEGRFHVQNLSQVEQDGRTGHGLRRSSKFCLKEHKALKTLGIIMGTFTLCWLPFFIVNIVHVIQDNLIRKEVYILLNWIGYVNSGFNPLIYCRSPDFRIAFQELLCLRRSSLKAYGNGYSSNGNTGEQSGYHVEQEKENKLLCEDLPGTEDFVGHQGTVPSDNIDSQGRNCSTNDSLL
Muscarinic acetylcholine receptor M1 (Homo sapiens), sequence (P11229 whole entry, looked up): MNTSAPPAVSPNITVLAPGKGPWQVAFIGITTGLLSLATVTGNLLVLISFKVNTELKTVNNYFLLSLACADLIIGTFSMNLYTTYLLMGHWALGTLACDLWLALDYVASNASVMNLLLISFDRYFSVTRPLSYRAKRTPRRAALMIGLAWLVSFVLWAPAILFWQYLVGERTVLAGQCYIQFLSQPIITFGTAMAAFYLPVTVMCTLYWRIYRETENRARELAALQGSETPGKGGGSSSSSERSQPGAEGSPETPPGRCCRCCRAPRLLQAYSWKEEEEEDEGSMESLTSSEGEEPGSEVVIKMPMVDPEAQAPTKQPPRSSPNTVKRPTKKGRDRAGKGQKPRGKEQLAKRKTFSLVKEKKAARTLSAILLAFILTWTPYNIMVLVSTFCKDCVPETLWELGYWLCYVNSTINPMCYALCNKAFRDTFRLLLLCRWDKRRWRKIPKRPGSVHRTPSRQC
5-hydroxytryptamine receptor 2A (Homo sapiens), sequence (P28223 whole entry, looked up): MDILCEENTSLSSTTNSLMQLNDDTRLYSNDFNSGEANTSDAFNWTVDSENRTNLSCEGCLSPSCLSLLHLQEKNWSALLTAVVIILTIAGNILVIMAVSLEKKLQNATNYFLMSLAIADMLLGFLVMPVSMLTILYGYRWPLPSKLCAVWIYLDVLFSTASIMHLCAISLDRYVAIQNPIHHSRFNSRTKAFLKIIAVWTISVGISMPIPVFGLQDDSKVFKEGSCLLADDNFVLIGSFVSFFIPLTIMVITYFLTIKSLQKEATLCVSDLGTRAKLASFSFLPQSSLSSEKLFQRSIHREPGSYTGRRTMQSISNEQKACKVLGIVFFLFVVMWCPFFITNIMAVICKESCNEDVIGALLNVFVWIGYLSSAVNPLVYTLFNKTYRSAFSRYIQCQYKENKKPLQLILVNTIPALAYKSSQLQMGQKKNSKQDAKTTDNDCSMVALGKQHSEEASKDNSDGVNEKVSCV

With `CCCCCCCCNC`, the Potency entry in [1], in assay [2], in assay [3], in assay [4], in assay [5] and in assay [6] was “inactive” in each case. Besides, the Potency entry in assay [7], in [8], in [9], in [10], in assay [11] and in assay [12] was “inactive” in each case. The Potency entry in assay [13], in assay [14] and in assay [15] was “inactive” each time.

Regarding `Cc1[nH]cnc1C[C@H]1CCc2c(C)c3ccccc3n2C1=O`, the Potency entry in assay [1], in [2], in [3], in assay [16], in assay [4] and in assay [5] was “inactive” throughout. Further, the Potency result in [6], in assay [17], in assay [11], in assay [12] and in assay [14] was “inactive” throughout. Besides, the Potency in assay [7] is 1.46 µM (active); in assay [8], 42.6 µM (active); in assay [9], 25.9 µM (active); in [13] it was 23.7 µM (active); in [15] it was 53.1 µM (active).

Turning to `CCCCCCCCCCCCCCC[C@H](O)[C@@H](N)CO`, the Potency result in [1], in assay [2], in assay [3], in assay [18], in [4] and in assay [5] was “inactive” throughout. Moreover, the Potency entry in [6], in assay [17], in assay [7], in assay [9], in assay [10] and in assay [11] was “inactive” in each case. Besides, the Potency result in assay [12], in assay [13], in [19] and in assay [15] was “inactive” each time. Also, the Potency in [8] was 7.56 µM (active).

With `CCCCOCCOCCOCCOCCO`, the Potency result in [1], in assay [2], in assay [3], in [20], in assay [4] and in assay [5] was “inactive” in each case. Also, the Potency entry in assay [6], in [7], in assay [8], in [10], in assay [11] and in assay [12] was “inactive” throughout. The Potency result in assay [14] and in [15] was “inactive” throughout.

Turning to `CN1CCC(=C2c3ccccc3CCc3cccnc32)CC1`, the Potency result in assay [1], in assay [2], in assay [3], in [20], in [4] and in assay [6] was “inactive” in each case. For the same compound, the Potency entry in assay [8], in assay [10], in [11], in assay [12] and in assay [13] was “inactive” throughout. Also, in assay [15], the Potency is 29.8 µM (active).

On to `CSCC[C@H](NC(=O)[C@H](Cc1c[nH]c2ccccc12)NC(=O)CCNC(=O)OC(C)(C)C)C(=O)N[C@@H](CC(=O)O)C(=O)N[C@@H](Cc1ccccc1)C(N)=O`, for which the Potency entry in assay [1], in assay [2], in [3], in assay [20], in assay [4] and in [5] was “inactive” throughout. Moreover, the Potency result in [6], in assay [11], in [12], in [13], in [14] and in assay [15] was “inactive” each time.
